Source: PubChem
Hits are enriched below; roughly 3.9% of the tested compounds scored in any of these assays.
MITF act – MITF TRPM1 promoter activation in melanoma cells; SK-MEL-5 TRPM1-promoter luciferase, 24 h; % of positive control, neutral wells = 0; activation, % at 12.5 µM; 0.75% of 300,000 active; AID 588334;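 active = mean activation of at least 80% with every replicate also reaching 80%; inconclusive = mean reaches 80% but some replicate falls short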;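 note: 0% = neutral control wells and 100% = parthenolide positive control wells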
HSF1 inh – HSF1 inhibition; NIH3T3-HGL HSE-luciferase, MG132-induced, luminescence 8 h; active compounds read low; activity change, negative = inhibition, % at 7.5 µM (by protocol); 0.77% of 300,000 active; AID 2098;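 active = more than half of replicate wells show activity change below -50%, luminescence cut by over half; inconclusive = some wells, but at most half, below -50%; inactive = no replicate well below -50%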;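 note: luciferase reports HSF-1 transcriptional activity via heat shock element; 0% = median of DMSO wells and -100% = zero luminescence signal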
Wnt act – Wnt/beta-catenin pathway activation | Wnt/beta-catenin reporter cell assay, activator, plate reader | activation, % at 9.35 µM | 1.2% of 300,000 active; in the data active = activation above about 30%, passing the limit was not always enough; inconclusive = no clear call, values can overlap the other calls;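 note: 0% = neutral control wells and 100% = positive control wells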
HSF-1 act – increases HSF-1 driven luciferase reporter signal; NIH3T3-HGL HSF-1 luciferase reporter, MG132, 8 h; 100% = twice DMSO control signal; activation, % at 9 µM; 1.7% of 300,000 active;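 active = mean replicate activation of at least 50% with a set share of replicates each reaching 50%; inconclusive = only one of those two conditions met; inactive = mean below 50% and too few replicates reaching it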;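 note: 0% = median of the neutral control wells and 100% = twice that signal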
esBAF inh – inhibitors of esBAF chromatin remodeling in mouse ES cells. Bmi1-luciferase knock-in reporter, 24 h; 100% = twice the neutral-well signal. reporter increase, % at 12.5 µM. 2% of 350,000 active. AID 602393; in the data active = activation above about 40%; inconclusive = no clear call, values can overlap the other calls;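 note: 0% = median of the plate's neutral control wells and 100% = double that signal; a rise in the Bmi1 reporter signal indicates esBAF inhibition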
Numbers without * were called inactive; ? = inconclusive; · = no result shown.

SMILES	MITF act	HSF1 inh	Wnt act	HSF-1 act	esBAF inh
CCC(C)[C@H](Nc1nc(-c2ccccc2)nc2c1oc1ccccc12)C(=O)O (stereo partly specified)	-15	-3	·	-26	-7
CN1CCc2c(sc3c2C(=O)NC(c2ccc(-c4ccc(Cl)cc4)o2)N3)C1 (stereo unspecified)	·	-86*	0	-90	-9
Cc1nccn1Cc1cccc2ccccc12	0	-53*	0	-64	·
Cc1csc(NC(=O)Nc2cccc(Cl)c2)n1	65	6	49*	55*	88*
O=c1[nH]c(COc2ccccc2)nc2ccccc12	?	11	24	27	?
CSCCOC(=O)C1=C(C)NC(=O)NC1c1ccc2c(c1)OCO2 (stereo unspecified)	5	23	3	56*	1
COc1ccc(CNc2ncccc2[N+](=O)[O-])cc1	41	6	8	30	54*
COc1cc2ccccc2cc1C(=O)Nc1ccccc1Cl	36	66	45*	93*	?
CCOC(=O)c1c(C)[nH]c(C(=O)OCc2ccccc2)c1C	92*	46	43*	62*	76*
CCOc1ccc2nc(NC(=O)Nc3cccs3)sc2c1	59	50	0	80*	2
COc1ccccc1-c1coc2cc(O)cc(O)c2c1=O	31	6	·	10	46*
CCCC#Cc1ccc([C@H]2[C@@H](C#N)N(C(=O)C3CC3)[C@@H]2CO)cc1	·	·	·	·	-3
O=C(O)c1ccc(-c2noc(-c3cccc(F)c3)n2)cc1	53	19	45*	21	1
COc1cccc(N(CC(=O)N2CCN(C)CC2)S(=O)(=O)c2ccc(C)cc2)c1	-3	-85*	0	-88	-7
Cc1ccc(C(=O)Nc2nc3ccc(S(C)(=O)=O)cc3s2)o1	·	15	53*	33	36
Cc1ccc(C(=O)CSc2nnc(N)s2)c(C)c1	87*	16	14	45	61*
CC(C)C(OC(=O)c1ccccc1)c1nccc2ccccc12 (stereo unspecified)	58	30	0	38	72*
Cc1cc(C(=O)NCc2ccc(Cl)cc2)n(-c2ccccc2)n1	1	-68*	-1	-77	-7
CCc1ccccc1NC1=NCC(=O)N1C1CCCCC1	-9	33	·	59*	-2
O=C(Cc1cccs1)Nc1cccc(-c2nc3ccccc3o2)c1	10	-11	0	-3	7
Cc1ccc(-c2noc(-c3cccs3)n2)cc1	17	11	25	30	-30
Nc1ccc(C(=O)N/N=C\c2ccc(OC(=O)c3ccccc3Cl)cc2)cc1	30	4	2	1	13
COc1ccc(CNc2nc3ccccc3n2C)c(O)c1	93*	28	?	45	45
CCn1cnc2cc(NC(=O)c3ccc(C)cc3)ccc21	47	19	15	23	21
C[C@H]1CN([C@@H](C)CO)C(=O)c2cc(NC(=O)Cc3cn(C)c4ccccc34)ccc2O[C@@H]1CN(C)C(=O)NC1CCCCC1	·	·	·	·	0
SMILES	MITF act	HSF1 inh	Wnt act	HSF-1 act	esBAF inh
Cc1ccc(NC(=O)c2ccc(Br)o2)cc1S(=O)(=O)N(C)C	34	8	23	31	55*
CC1CCc2nc(NC(=O)c3ccc(N4C(=O)CCC4=O)cc3)sc2C1 (stereo unspecified)	0	8	2	4	16
CC(C#N)Sc1nnc(Nc2ccccc2)s1 (stereo unspecified)	14	-5	-1	-7	5
Cc1ccc(C(=O)Nc2ccc3c(c2)ncn3C)cc1	63	19	38*	35	12
CCOc1ccc2nc(NC(=O)NC3CCCCC3)sc2c1	74	18	4	8	34*
O=C(Cc1ccc(Cl)cc1)NC1CCCCCC1	26	2	3	14	54*
CN(C)CCCNC(=O)C[C@@H]1CC[C@H]2[C@H](COc3ccc(NC(=O)NC4CCCC4)cc3C(=O)N2C)O1	·	·	·	·	19
CC(C)CC#Cc1ccc2c(c1)O[C@H](CN(C)C(=O)c1cccc(F)c1)[C@H](C)CN([C@H](C)CO)S2(=O)=O	·	·	·	·	4
CCOc1ccc(C(=O)O/N=C(\N)c2ccccn2)cc1	·	-80*	-4	-84	-84
CC(C)(C)NC(=O)c1ccc2c(c1)C(=O)N(C1CCCCC1)C2=O	45	3	0	12	43*
COc1ccc(C#Cc2ccc3c(c2)[C@@H]2[C@@H](CCN2C(=O)c2ccccn2)[C@@H](CO)N3)cc1	·	·	·	·	-5
COc1ccc2c(c1)CCc1c(C(=O)NC3CCCCC3)noc1-2	91*	23	·	45	-5
COc1cccc(CNC(=O)Cn2c(=O)c3cccn3c3ccccc32)c1	-4	-86*	0	-89	-6
Cc1ccc(NC(=O)C(=O)c2ccc(C)cc2)cc1	65	19	?	61*	76*
CN(C)C(=O)CSc1n[nH]c(=O)[nH]c1=O	7	-89*	0	-92	·
O=C(C[C@@H]1C=C[C@@H](NC(=O)c2ccccc2)[C@H](CO)O1)NCc1ccc(Oc2ccccc2)cc1	·	·	·	·	13
CO[C@H]1CN(C)C(=O)c2cc(NS(=O)(=O)c3ccc(C)cc3)ccc2OC[C@H](C)N(Cc2nccs2)C[C@@H]1C	·	·	·	·	6
O=C(C[C@@H]1C[C@H]2c3cc(NC(=O)Nc4ccc(F)cc4)ccc3O[C@H]2[C@H](CO)O1)NC1CCCC1	·	·	·	·	19
COc1ccc(-c2nc(SC)n(S(=O)(=O)c3ccccc3)n2)cc1	56	5	·	-9	53*
CCCn1c(=O)c(C(=O)Nc2ccccc2C)c(O)c2ccccc21	-13	6	-2	-15	19
Cc1cc(C(=O)N2CCc3ccccc3C2)c(C)o1	29	·	-2	·	52*
C[C@@H]1CN([C@@H](C)CO)C(=O)c2cc(NS(=O)(=O)c3cccs3)ccc2O[C@@H](C)CCCCO[C@@H]1CN(C)S(=O)(=O)c1ccccc1	·	·	·	·	14
CCOC(=O)c1ccccc1NC(=O)c1cc2ccccc2o1	4	-1	-2	-15	-7
CC(C)NC(=O)N[C@@H]1CC[C@H](CCNC(=O)C2CC2)O[C@H]1CO	·	·	·	·	-4
Cc1cccnc1NC(=O)CNC(=O)c1cccs1	-6	-2	0	0	0
SMILES	MITF act	HSF1 inh	Wnt act	HSF-1 act	esBAF inh
N=C1C(c2nc3ccccc3[nH]2)=C(O)CN1c1ccc(CC(=O)O)cc1	-3	-54*	·	-63	-10
Cc1ccc(S(=O)(=O)N(C)C[C@H]2Oc3c(NS(=O)(=O)c4ccccc4)cccc3C(=O)N([C@@H](C)CO)C[C@@H]2C)cc1	·	·	·	·	7
CC(=O)c1cccc(NC(=O)c2cc(C(C)C)on2)c1	·	26	-7	?	30
Cc1ccc(NC(=S)NC(=O)C2CCCC2)c(Br)c1	97*	·	53*	·	67*
Cc1ccc(NC(=O)c2sc(N)nc2-c2ccc([N+](=O)[O-])cc2)c(C)c1	15	41	-10	63*	·
CCc1cccc(CC)c1NC(=O)c1cccc(S(=O)(=O)N2CCN(C)CC2)c1	2	-2	1	-9	-3
CCc1nn(C(C)C(=O)NCCc2ccccc2)c(=O)c2cc3occc3n12 (stereo unspecified)	2	-7	-1	-13	-1
